Reference: PubChem BioAssay AID1117319 (Southern Research Institute, 2015)
“And” between values parts separate entries of the source, which are not always exact repeats. Equal entries are not always repeated. The campaign covered roughly 260,000 compounds. About 1,500 (0.58%) were called active. Another 5% or so got no clear call; they are omitted.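 How the source made its calls: active means inhibition above a set limit at one or more doses, reproduced on every date tested; inconclusive means results disagree between test dates, or hit never tested in dose response; inactive means the rest.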 A selection follows. Potency and affinity values are given separately.

molecular target: Virion infectivity factor (Human immunodeficiency virus type 1 group M subtype B (isolate BH10)) + Virion infectivity factor (Human immunodeficiency virus type 1 group M subtype B (isolate BRU/LAI)) + Virion infectivity factor (Human immunodeficiency virus type 1 group M subtype B (isolate PCV12)) + Virion infectivity factor (Human immunodeficiency virus type 1 group M subtype B (isolate HXB2)) + DNA dC->dU-editing enzyme APOBEC-3G (Homo sapiens) (UniProt P69720+P69721+P69722+P69723+Q9HC16); test: HIV-1 Vif–A3G interaction blockers – biochemical, TR-FRET, GST-Vif 1-94, biotin-A3G peptide, dose response retest, primary screen (AID 1117319); details: TR-FRET GST-Vif / biotin-A3G peptide binding; active compounds read high;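 further: Vif residues 1-94 fused to GST binding biotinylated APOBEC3G peptide 110-148; 0% = full assay without inhibitor and 100% = GST in place of GST-Vif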

inhibition, inactive:
C=C(C)CNC(=S)NNC(=O)c1ccncc1 -3.17%
Cc1cc(C)c(S(=O)(=O)NCCc2ccncc2)c(C)c1 -0.3%
CC(NC(N)=O)C(=O)Nc1ccc(Cl)c(S(=O)(=O)Nc2ccc(Br)cc2)c1 (centres undefined) 10.3%
CCOc1ccc(S(=O)(=O)n2ccc(C)n2)cc1 -9.61%
CCOc1ccc(NCCC#N)cc1 -2.11%
CCOc1ccc(NC(=O)NC2CCOC(C)(C)C2)cc1 (centres undefined) 22%
Cc1ccc(C)c(NC(=O)CSc2nc3c(c(=O)n2C)SC(C)C3)c1 (centres undefined) 8.15%
Cc1cc(C)c(NC(=O)CSc2nc3c(c(=O)n2C)SC(C)C3)c(C)c1 (centres undefined) 3.57%
CCC(C)N(NC(C)=O)c1nc(Cl)nc(NC(C)(C)C)n1 (centres undefined) 7.21%
COc1ccc(/C=N/NC(=O)CN(C2=NS(=O)(=O)c3ccccc32)c2ccccc2)cc1 22.5%
CCOC(=O)C1(Cc2cccc(OC)c2)CCN(Cc2ccc(C)s2)CC1 11.4%
Cc1ccc(O)c(Cc2cc(C)cc(Cc3cc(C)ccc3O)c2O)c1 -3.64%
Cc1cc(C(C)(C)C)c(O)c(C(C)(C)C)c1 17.9%
COc1ccc(OC)c(-c2[nH]nc3c2C(c2ccco2)C(C#N)=C(N)O3)c1 (centres undefined) 17.4%
CC(=O)Nc1ccc(S(=O)(=O)Nc2nc3ccc([N+](=O)[O-])cc3s2)cc1 0.77%
O=C(Nc1cccc(S(=O)(=O)NC2=NCCC2)c1)c1cc(-c2ccccn2)nc2ccccc12 -2.06%
O=C(NC1CC1)c1cc(-c2ccccn2)nc2ccccc12 -3.96%
O=C(NCC1CCCO1)c1cc(-c2ccncc2)nc2ccccc12 (centres undefined) -2.45%
O=C(Nc1cccc(S(=O)(=O)NC2=NCCC2)c1)c1cc(-c2ccco2)nc2ccccc12 -0.28%
O=C(NNC(=O)c1cc(-c2ccco2)nc2ccccc12)c1ccccc1 14%
COc1ccc(-c2cc(C(=O)NCC3CCCO3)c3ccccc3n2)cc1 (centres undefined) -7.4%
CN(CCc1ccccn1)S(=O)(=O)c1ccc(F)cc1 1.96%
Cc1cc2c(Nc3ccc(O)cc3)ncnc2s1 -0.33%
N#CC(C#N)=C1NC2(CCCC2)Cc2ccccc21 1.13%
Cc1ccc(Nc2nc(N)nc(CN3CCN(Cc4ccc5c(c4)OCO5)CC3)n2)cc1C 3.16%
CC(C)(O)C#Cc1ccc(C(=O)NCc2ccccc2)s1 6.16%
Cc1cccc(Oc2nc(-c3cccc([N+](=O)[O-])c3)nc3ccccc23)c1C -5.88%
Cc1ccc(NC2=NC(c3ccc(F)cc3)n3c(nc(C)cc3=O)N2)cc1 (centres undefined) 5.66%
CC(C)(C)OC(=O)NCCCC[C@H](NC(=O)c1nc[nH]c1C(=O)N[C@@H](CCCCNC(=O)OC(C)(C)C)C(=O)OC(C)(C)C)C(=O)OC(C)(C)C -5.41%
CC(=O)N1CCN(C(=O)CCC(=O)O)CC1 -4.74%
Cc1ccc(C)c(N(CC(=O)NCCSCc2ccco2)S(C)(=O)=O)c1 12%
Cc1ccccc1N(CC(=O)NCCSCc1ccco1)S(C)(=O)=O 3.05%
COc1ccc(N(CC(=O)NCCSCc2ccco2)S(=O)(=O)c2ccc(C)cc2)cc1 -1.79%
Cc1ccc(N(CC(=O)NCCSCc2ccco2)S(=O)(=O)c2ccc(C)cc2)cc1 -4.1%
O=C(CSc1nc2[nH]ncc2c(=O)[nH]1)Nc1cc(C(F)(F)F)ccc1Cl 3.21%
COc1ccc(CCNC(=O)CCSc2nc(-c3ccco3)cc(C(F)(F)F)n2)cc1 2.48%
CNC(=O)OCc1nc(SSC(C)(C)C)n(C)c1COC(=O)NC -4.09%
O=C(c1c(Cl)cccc1Cl)N1CCN(c2ccccn2)CC1 3.31%
CCOc1ccc2[nH]c(=O)c(CN(Cc3ccco3)C(CC)c3nnnn3Cc3ccccc3)cc2c1 (centres undefined) 4.17% and 12.4%
CCC(c1nnnn1Cc1ccccc1)N(Cc1ccco1)Cc1cc2cc(OC)ccc2[nH]c1=O (centres undefined) 6.8% and 6.79%
CCOC(=O)c1cc(NC(=O)CNCC(c2ccccc2)N(C)C)cc(C(=O)OCC)c1 (centres undefined) -3.03%
O=C1NC(Cc2ccccc2)c2nc3ccccc3c(=O)n2-c2cc3ccccc3cc21 (centres undefined) 0.54%
Cc1c(Cl)cccc1NC(=O)CCCCCN1C(=O)CCC1=O -0.64%
CC1NC(=O)NC1CCCCCC(=O)Nc1ccc(F)c(Cl)c1 (centres undefined) -8.82%
Cc1c(F)cccc1NC(=O)CSCC(=O)Nc1ccccc1 4.77%
CCc1cccc(NC(=O)CCSCCC(=O)Nc2cccc(CC)c2)c1 -3.74%
CC1NC(=O)NC1CCCCCC(=O)NCCc1ccccc1 (centres undefined) 31.4%
Cc1ccc(NC(=O)CCC(=O)Nc2ccc(C)cc2)cc1 2.94%
COC(=O)c1cccc(NC(=O)CSCc2ccccc2)c1 6.61%
O=C(Nc1ccsc1C(=O)N1CCCC1)c1ccccc1 -3.04%
CCOc1cccc(C2C(C#N)=C(N)Oc3cc(C)n(Cc4ccccn4)c(=O)c32)c1OCC (centres undefined) 14.3%
CCOC(=O)c1nn(-c2ccc(C)cc2)c(=O)cc1OCC(=O)Nc1cccc(C)c1 -4.53%
COC(=O)c1c(NC(=O)c2ccco2)sc2c1CC(C)(C)NC2(C)C -5.88%
CN(c1ccccc1)P(=O)(N(C)c1ccccc1)N(C)c1ccccc1 -2.89%
CCCCNC(=O)CCn1nc(-c2ccccc2)c2ccccc2c1=O -4.86%
COc1ccc(-c2cc(-c3n[nH]c(=S)n3-c3cccc4ccccc34)[nH]n2)cc1 32.6%
Cc1nc2ccccn2c1-c1csc(NCc2ccco2)n1 5.14%
Cc1ccn2c(-c3csc(NCc4ccco4)n3)c(C)nc2c1 16.9%
CC(=O)Oc1ccccc1/C=C1\CCOC1=O 13.1%
O=C(NCCN1C(=O)S/C(=C\c2ccc(Cl)c(Cl)c2)C1=O)c1cnccn1 20.5%
O=C(c1cc([N+](=O)[O-])ccc1N1CCOCC1)N1CCN(c2ccc([N+](=O)[O-])cc2)CC1 11.3%
O=C(NCc1ccccc1)c1csc2c1CCCCC2 -0.06%
COc1ccccc1CNC(=O)c1csc2c1CCCC2 10.6%
[O-]/C(=C(\C(=S)Nc1ccc(SC(F)F)cc1)[n+]1ccccc1)c1ccc(Cl)cc1Cl -10.3%
COc1cccc(OC)c1C(=O)Nc1nc(-c2ccccc2)cs1 -5.24%
CC(NC(=O)COc1ccccc1Cl)c1ccccc1 (centres undefined) -5.9%
CCn1c(SCC(=O)NNC(=O)c2ccc(OC)cc2)nnc1-c1ccco1 -0.44%
CC(=O)Nc1ccc(/C(N=Nc2ccccc2)=N/N=C(N)N)cc1 16.3%
Oc1ccc(/C=N\Nc2nncc(-c3ccccc3)n2)cc1 -5.32%
O=C1c2cc(Br)ccc2OC2C=CC=CC12 (centres undefined) -11.4%
COc1cccc(CNCCc2c[nH]c3ccccc23)c1OCc1ccc(F)cc1 1.44%
COc1cc(CNCCc2c[nH]c3ccccc23)ccc1OCc1ccc(F)cc1 12.4%
COc1ccc(C(=Cc2cc(OC)c(OC)cc2[N+](=O)[O-])C(=O)O)cc1 2.43%
CCOC(=O)c1cc2c(C)n(-c3ccc(OCC)cc3)c(C)c2ccc1=O 27.2%
O=C(O)C1Nc2c(C(F)(F)F)ccc(Cl)c2C2C=CCC12 (centres undefined) 24.9%
O=[N+]([O-])c1c(O)c(Cl)cc(Cl)c1Cl (tested in a mixture with another compound) -1.68%
O=C(O)C1Nc2c(Cl)cc(Cl)cc2C2C=CCC12 (centres undefined) 63.7%
Cc1noc(C)c1COC(=O)c1cnc(Cl)c(Cl)c1 3.39%
O=C(O)C12CC3CC(C1)CC(n1cnc(Cl)n1)(C3)C2 23.7%
Cc1nnc(Oc2ccccc2F)c2ccccc12 0.32%
Cc1cc(C)c(NC(=O)c2ccc(S(=O)(=O)N3CCOCC3)cc2)c(C)c1 -5.2%
Cc1cc(C)c2c(c1)C1C=CCC1C(c1ccc(S(=O)(=O)N3CCOCC3)cc1)N2 (centres undefined) 27.8% and -8.85%
Cc1ccc(CN2CC(C(=O)Nc3cccc(S(=O)(=O)N4CCCCC4)c3)CC2=O)cc1 (centres undefined) 14.4%
COc1ccc(-c2cc(C(=O)N/N=C/c3ccc4c(c3)OCO4)c3ccccc3n2)c(OC)c1 -3.1%
COc1ccc(/C=N/NC(=O)c2cc(-c3ccccc3OC)nc3ccccc23)cc1COC(C)=O -2.13%
CC(C)(C)c1cc(C(=O)Nc2ccccc2)ccn1 11.4%
Cc1ccccc1C(=O)O/N=C(\c1ccccc1)c1ccccn1 5.71%
O=C(O)c1ccc2c(c1)-c1cc(C(=O)O)ccc1S2(=O)=O -4.26%
Cc1ccn2cc(C34CC5CC(CC(C5)C3)C4)nc2c1 17%
Cc1nonc1-c1csc(N)n1 -6.95%
COc1cc(NC(=O)CSc2ccc(-c3ccco3)nn2)cc(OC)c1 0.78%
Cc1ccc(Sc2cc(NCCCO)c([N+](=O)[O-])c3nonc23)cc1 9.02%
CN(CCO)c1cc(Sc2nc3ccccc3s2)c2nonc2c1[N+](=O)[O-] 1.28%
CCC(=O)OCCNc1cc(Sc2nccn2C)c2nonc2c1[N+](=O)[O-] -4.53%
CCN(CC)c1cc(NCCO)c([N+](=O)[O-])c2nonc12 0.97%
CCC(=O)OCCNc1cc(SCCC(=O)OC)c2nonc2c1[N+](=O)[O-] 20%
CC(C)CCSc1cc(NCCO)c([N+](=O)[O-])c2nonc12 -1.66%
CC(=O)OCCCNc1cc(Sc2ccc(C)cc2)c2nonc2c1[N+](=O)[O-] 15.4%
CCC(=O)OCCNc1cc(Sc2nc3ccccc3s2)c2nonc2c1[N+](=O)[O-] 5.25%
